Assay results taken from ChEMBL document CHEMBL3433997, “St. Jude Leishmania screening dataset” (2016).

How the values were obtained:
Type in all cases: functional
[1] = target: Solute carrier family 2, facilitated glucose transporter member 1 (Homo sapiens) (UniProt P11166); assay: ST_JUDE_LEISH: Cytotoxicity at 2uM final concentration against transgenic Leishmania Mexicana promastigotes LmGLUT1 that are glucose transport deficient and complemented with the human glucose transporter GLUT1. Activity is measured by DNA content using SYBR green in vitro
Chain of Solute carrier family 2, facilitated glucose transporter member 1 (Homo sapiens) (P11166 whole entry): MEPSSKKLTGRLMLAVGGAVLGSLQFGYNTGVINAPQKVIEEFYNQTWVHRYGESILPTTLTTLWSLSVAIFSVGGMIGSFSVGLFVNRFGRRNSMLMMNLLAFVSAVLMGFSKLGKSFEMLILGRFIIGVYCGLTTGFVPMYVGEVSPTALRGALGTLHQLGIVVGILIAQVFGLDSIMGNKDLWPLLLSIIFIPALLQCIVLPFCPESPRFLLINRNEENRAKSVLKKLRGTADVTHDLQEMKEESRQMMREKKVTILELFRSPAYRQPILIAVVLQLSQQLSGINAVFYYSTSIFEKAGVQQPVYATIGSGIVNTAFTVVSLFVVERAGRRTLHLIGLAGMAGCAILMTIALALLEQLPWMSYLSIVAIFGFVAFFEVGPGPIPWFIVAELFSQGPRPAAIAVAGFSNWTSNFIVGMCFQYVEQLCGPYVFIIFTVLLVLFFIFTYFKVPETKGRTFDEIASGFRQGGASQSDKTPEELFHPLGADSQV

[2] = target: Hexose transporter 1 (Plasmodium falciparum) (UniProt O97467); assay: ST_JUDE_LEISH: Cytotoxicity at 2uM final concentration against transgenic Leishmania Mexicana promastigotes LmPfHT that are glucose transport deficient and complemented with the Plasmodium falciparum hexose transporter. Activity is measured by DNA content using SYBR green in vitro
[3] = target: Glucose transporter (Leishmania mexicana) (UniProt O61059); assay: ST_JUDE_LEISH: Cytotoxicity at 2uM final concentration against transgenic Leishmania Mexicana promastigotes LmGT2 that are glucose transport deficient and complemented with the L. Mexicana glucose transporter 2. Activity is measured by DNA content using SYBR green in vitro

Row | Structure (SMILES) | inhibition [1] | inhibition [2] | inhibition [3]
1 | Cc1ccc(Nc2ccnc(Nc3ccc4c(c3)CS(=O)(=O)C4)n2)cc1O | 2.49% | 3.19% | 4.14%
2 | Clc1ccc2c(N3CCN(CCN4CCN(c5ccnc6cc(Cl)ccc56)CC4)CC3)ccnc2c1 | 0.09% | 0.23% | 0.08%
3 | Cn1c(N)cc(-c2ccc(Br)cc2)c2c(=O)nc(N)nc1-2 | 6.75% | 4.96% | 5.76%
4 | CC(=O)Nc1ccc(CN2CCC(CNC(=O)c3cc(-c4cccc(Cl)c4)cs3)C2)cc1 (centres undefined) | -1.53% | 0.33% | 3.3%
5 | COc1ccc2nccc([C@@H](O)CN3CCC(NCc4cnc5snnc5c4)C(F)C3)c2c1 (some centres undefined) | 0.43% | 1.51% | 2.93%
6 | CN1CCN(CCCN(Cc2ccc(-c3ccc(CNCCc4ccccc4)cc3)cc2)C(=O)c2cccs2)CC1 | 2.36% | 1.19% | 3.32%
7 | CN1CCN(Cc2ccc(-c3ccc4c(Nc5cc(O)c(F)cc5Cl)ccnc4c3)o2)CC1 | 4.84% | 2.61% | 2.56%
8 | COc1ccc2nccc([C@@H](O)CN3CCC(NCc4cc5ccccc5nc4O)CC3)c2c1 | 1.8% | 1.94% | 2%
9 | COc1cc2c(Nc3ccc(NC(=O)c4ccccc4)cc3)ncnc2cc1OCCCN1CCOCC1 | 3.25% | 3.13% | 4.08%
10 | CC(C)N1CCN(C(=O)c2ccc(CNCCCN3CCN(c4ccccc4C(F)(F)F)CC3)s2)CC1 | -4.83% | 0.84% | 4.26%
11 | CN1CCN(Cc2ccc(-c3cc4c(Nc5ccc(OCc6cccc(F)c6)c(Cl)c5)ncnc4s3)[nH]2)CC1 | 12.7% | 11.4% | 8.25%
12 | O=C(CNCC1CCCCC1)Nc1cc(C(F)(F)F)ccc1Cl | 1.93% | 0.51% | 1.07%
13 | O=C(Nc1ccc(CCNCc2ccccc2)cc1)Nc1ccc(OC(F)(F)F)cc1 | -1.69% | -0.14% | 0.49%
14 | C=CCOc1cc(Cc2cnc(N)nc2N)cc(OC)c1OC | 1.5% | -3.15% | -1.97%
15 | COc1ccc(NC(=O)/C=C/c2ccccc2Cl)cc1OCCN1CCC(NC2CC2)CC1 | 8.25% | 5.69% | 4.32%
16 | N#Cc1cccc(NC(=O)Nc2cccc(-c3cccc(-c4nc5cc(F)ccc5[nH]4)c3)c2)c1 | 9.7% | 7.87% | 8.96%
17 | CCCCCOc1ccc(N2C(N)=NC(N)=NC2(C)C)cc1 | 2.39% | 2.59% | 2.5%

Row | Structure (SMILES) | inhibition [1] | inhibition [2] | inhibition [3]
18 | COc1ccc2nc(SC(C)C(=O)c3c[nH]c4ccccc34)[nH]c2c1 (centres undefined) | 2.5% | 0.87% | 2.35%
19 | CCN(CC)CCCNc1nccc(N(C)c2ccc(NC(=O)Nc3cc(C(F)(F)F)ccc3F)cc2)n1 | 11.7% | 9.93% | 11.9%
20 | CSc1cccc(NC(=O)Nc2ccc(I)c(OCCN(C)C)c2)c1 | 4.88% | 4.31% | 3.56%
21 | CN(C)CCNC(=O)c1cc2c(-c3ccc(Cl)cc3)nn(C)c2s1 | 2.62% | 2.13% | 1.3%
22 | COc1ccc2nc(-c3cc(-c4ccc(NC(=O)C(C)C)cc4)cnc3N)[nH]c2c1 | 20.8% | 40.7% | 12.9%
23 | COc1ccc(C(=O)Nc2ccc3nc(N4CCCCC4)cc(C)c3c2)cc1OC | 1.54% | -0.36% | 0.56%
24 | CC1(C)CCC(C)(C)c2c1ccc(C1CCN(CCCCNC(=O)c3ccc(-c4ccc(C#N)cc4)cc3)CC1)c2O | 0.66% | 0.22% | 0.63%
25 | CCNCCCC(C)Nc1ccnc2cc(Cl)ccc12 (centres undefined) | -2.28% | -2.68% | -2.34%
26 | CCOC(=O)NC1=NC(=N)N(OCCCOc2cc(Cl)c(Cl)cc2Cl)C(C)(C)N1 | -0.21% | -0.15% | 1.91%
27 | CCCCCCCCCN(CCC)C(=O)[C@@H]1OC(C(=O)OC(c2ccccc2)c2ccccc2)=C[C@H](NC(=O)OC(C)(C)C)[C@H]1NC(C)=O | 2.98% | 2.98% | 1.47%
28 | CC(=O)Nc1ncc(C(=O)Nc2cccc(-c3ccc(-c4nc5cc(C(F)(F)F)ccc5[nH]4)s3)c2)s1 | 3.37% | 4.16% | 3.18%
29 | Nc1nccc2ccc(-c3cccc(OCc4ccccc4)c3)cc12 | 1.85% | 2.5% | -2.03%
30 | Cn1cnc2nc(NCCc3ccccc3)nc(NCc3cccc4ccccc34)c21 | 0.91% | 1.38% | -1.12%
31 | COc1ccc(-c2nonc2NC(=O)c2ccc(OC(C)C)cc2)cc1OC | 0.75% | 3.06% | 3.04%
32 | Cc1ccc2nc(-c3ccc(C(=O)NCc4ccc(Cl)c(Cl)c4)cc3)[nH]c2c1C | 2.57% | 0.03% | 0.59%
33 | COc1ccc(C(=O)NC(c2ccc(Cl)cc2Cl)c2cc(Cl)c3cccnc3c2O)cc1 (centres undefined) | 0.87% | 3.16% | -1.58%
